From article PMC12431657, “Discovery and mechanistic insights of dibenzoylmethane as a broad spectrum inhibitor of coronavirus” (PLOS Pathogens, 2025)
Structures can show the parent of a compound that is named as a salt. Where two headings read alike, the source gives them in different places. The whole screen tested about 3,300 compounds, of which about 95 (3%) showed an effect of 50% or more. Shown is part of a subset that was picked to be rich in strong results.

Tested on: HCoV-229E
Design: species or system Huh-7; HTS, protection from HCoV-229E induced cell death, luminescent cell viability (CellCounting-Lite 2.0), inhibition rate
Conditions: 24 h post infection, 1 h compound pre-incubation, 10 µM, inhibitor

Structure (SMILES) | 229E Inhibition rate (229E Inhibition rate, 24 h) [%] | 229E Inhibition rate [%]
O=C(O)[C@H](O)[C@@H](O)C(=O)O [L-Tartaric acid] | 17.2 | –
CCOC(=O)CC(C)O (stereo not shown) [Ethyl 3-hydroxybutyrate] | – | 11.8
CN1c2ccccc2C(=O)N2CCc3c([nH]c4ccccc34)C21 (racemic) [(±)-Evodiamine] | – | 18.7
CCCCC/C=C/C=C/C(=O)NCC(C)C [Pellitorine] | – | 14.2
O=C(O)c1ccccc1 [Benzoic acid] | – | 11.6
O=C(O)c1ccc(C(=O)O)cc1 [Terephthalic acid] | – | 10.1
O=C(O)c1ccncc1 [Isonicotinic acid] | – | 55
O=C(O)c1c(O)cccc1O [2,6-Dihydroxybenzoic acid] | – | 10.3
C=C(CO)C(=O)O[C@H]1CC(=C)[C@@H]2C[C@H](O)C(=C)[C@@H]2[C@H]2OC(=O)C(=C)[C@@H]21 [Cynaropicrin] | – | 8.5
Cc1ccccc1C(=O)O [o-Toluic acid] | – | 0
O=C(O)CNC(=O)c1ccccc1 [Hippuric acid] | – | 8.9
Cc1ccccc1C(=O)NCC(=O)O [2-(2-Methylbenzamido)acetic acid] | – | 54.8
CCOC(=O)/C=C/c1ccc(O)cc1 [p-Coumaric Acid Ethyl Ester] | – | 23
O=C1Cc2ccccc2N1 [Oxindole] | – | 15.9
O=C1C=CC[C@@H]2[C@H]3CCCN4CCC[C@@H](CN12)[C@@H]34 [Sophocarpine (monohydrate)] | 23.9 | –
COc1ccc(C2COc3cc(O)ccc3C2)c(O)c1OC (stereo not shown) [Isomucronulatol] | – | 9.8
COc1ccc(C(=O)O)cc1 [p-Anisic acid] | – | 5.8
Oc1cc(O)c2c(c1)O[C@@H](c1cc(O)c(O)c(O)c1)[C@H](O)C2 [(-)-Gallocatechin] | – | 16.1
Oc1cc(O)c2c(c1)O[C@H](c1cc(O)c(O)c(O)c1)[C@H](O)C2 [(-)-Epigallocatechin] | – | 10.4
Oc1cc(O)c2c(c1)O[C@H](c1cc(O)c(O)c(O)c1)[C@@H](O)C2 [(+)-Gallocatechin] | – | 54.1
O=C(O)CC(O)(CC(=O)O)C(=O)O [Sodium citrate (dihydrate)] | 0 | –
CC(C)C1=Cc2ccc3c(c2C(=O)C1=O)CCCC3(C)C [Miltirone] | – | 4.2
O=C(O)Cc1cccc(O)c1 [3-Hydroxyphenylacetic acid] | – | 11

Structure (SMILES) | 229E Inhibition rate (229E Inhibition rate, 24 h) [%] | 229E Inhibition rate [%]
CC1=C[C@]2(O)O[C@@]3(CC2=C(C)C)[C@@H](C)CC[C@@H]13 [Curcumenol] | – | 64.3
C=C1C[C@@]2(O)O[C@@]3(C[C@H]2C(C)C)[C@@H](C)CC[C@@H]13 [Curcumol] | – | 11.7
C=C1C[C@]2(O)O[C@@]3(CC2=C(C)C)[C@@H](C)CC[C@@H]13 [Isocurcumenol] | – | 10.7
O=C1CCCCC1=O [1,2-Cyclohexanedione] | – | 20.8
C=C(C)C1CC=C(C)C(O)C1 (mixture of isomers) [Carveol] | – | 14.5
C[C@H]1CC[C@@H]2N(C1)C[C@H]1[C@@H]3C[C@H]4[C@@H](CC(=O)[C@H]5C[C@@H](O[C@@H]6O[C@H](CO)[C@@H](O)[C@H](O)[C@H]6O)CC[C@@]54C)[C@@H]3CC[C@@H]1[C@]2(C)O [Edpetiline] | – | 11.7
O[C@@H]1[C@@H](O)[C@H](OC/C=C/c2ccccc2)O[C@H](CO[C@@H]2OC[C@H](O)[C@H](O)[C@H]2O)[C@H]1O [Rosavin] | – | 56.6
COc1ccc(C(C)=O)c(O[C@@H]2O[C@H](CO[C@@H]3OC[C@H](O)[C@H](O)[C@H]3O)[C@@H](O)[C@H](O)[C@H]2O)c1 [Apiopaeonoside] | – | 0
COC(=O)c1ccccc1O[C@@H]1O[C@H](CO[C@@H]2OC[C@@H](O)[C@H](O)[C@H]2O)[C@@H](O)[C@H](O)[C@H]1O [Gaultherin] | – | 45.9
O=C1NCN(c2ccccc2)C12CCN(CCCOc1ccc(F)cc1)CC2 [Spiramide] | – | 51.4
Cc1cc(O)c2c(c1)C(=O)c1cccc(O)c1C2=O [Chrysophanol] | – | 29.5
O=C1c2cccc(O)c2C(=O)c2c(O)cccc21 [Danthron] | – | 0
O=C(O)c1cc(O)c2c(c1)C(=O)c1cccc(O)c1C2=O [Rhein] | – | 55.2
C=C1C=CC(C(C)C)CC1 (stereo not drawn) [β-Phellandrene] | – | 51.8
CC(C)=CC[C@]12Oc3cc(O)c([C@H]4C=C(C)C[C@H](c5ccc(O)cc5O)[C@H]4C(=O)c4ccc(O)cc4O)c(O)c3C(=O)[C@@]1(O)Oc1cc(O)ccc12 [Sanggenon C] | – | 43.3
COC(=O)[C@@H]1[C@H]2C[C@H]3c4[nH]c5ccccc5c4CCN3C[C@@H]2CC[C@@H]1O [Yohimbine] | 50.5 | –
COC(=O)C1=CO[C@@H](C)[C@H]2CN3CCc4c([nH]c5ccccc45)[C@@H]3C[C@H]12 [Ajmalicine] | – | 55.3
COC(=O)[C@@H]1[C@H]2C[C@H]3c4[nH]c5ccccc5c4CCN3C[C@@H]2CC[C@@H]1O [Yohimbine (Hydrochloride)] | 36 | –
COC(=O)C1=CO[C@@H](C)[C@@H]2CN3CC[C@@]4(C(=O)Nc5ccccc54)[C@@H]3C[C@H]12 [Isopteropodine] | – | 13.3
COC(=O)C1=CO[C@@H](C)[C@H]2CN3CC[C@]4(C(=O)Nc5ccccc54)[C@@H]3C[C@H]12 [Mitraphylline] | – | 5.5
COC(=O)[C@H]1[C@H]2C[C@H]3c4[nH]c5ccccc5c4CCN3C[C@H]2CC[C@@H]1O [Rauwolscine (hydrochloride)] | – | 43.9
Cn1cnc2c(ncn2[C@@H]2O[C@H](CO)[C@@H](O)[C@H]2O)c1=N [1-Methyladenosine] | – | 12.1
N[C@@H](Cc1c[nH]c2ccc(O)cc12)C(=O)O [5-Hydroxytryptophan] | 13.7 | –
